According to the supplement of paper PMC3334620:
The full ranking holds about 33,000 sequences; the median of “E-score (-0.5 to 0.5)” is about -0.035, and the highest 2% start at about 0.35. For the sample, the highest values were picked, then their nearest neighbours and some sequences at random.

target: T1, Pdr3 (UniProt P33200); test: PBM E-score (8-mer binding enrichment) (E-score (-0.5 to 0.5)); higher = stronger / more preferred TF binding; details: protein concentration: 200 nM; construct: GST-full length
T1 sequence: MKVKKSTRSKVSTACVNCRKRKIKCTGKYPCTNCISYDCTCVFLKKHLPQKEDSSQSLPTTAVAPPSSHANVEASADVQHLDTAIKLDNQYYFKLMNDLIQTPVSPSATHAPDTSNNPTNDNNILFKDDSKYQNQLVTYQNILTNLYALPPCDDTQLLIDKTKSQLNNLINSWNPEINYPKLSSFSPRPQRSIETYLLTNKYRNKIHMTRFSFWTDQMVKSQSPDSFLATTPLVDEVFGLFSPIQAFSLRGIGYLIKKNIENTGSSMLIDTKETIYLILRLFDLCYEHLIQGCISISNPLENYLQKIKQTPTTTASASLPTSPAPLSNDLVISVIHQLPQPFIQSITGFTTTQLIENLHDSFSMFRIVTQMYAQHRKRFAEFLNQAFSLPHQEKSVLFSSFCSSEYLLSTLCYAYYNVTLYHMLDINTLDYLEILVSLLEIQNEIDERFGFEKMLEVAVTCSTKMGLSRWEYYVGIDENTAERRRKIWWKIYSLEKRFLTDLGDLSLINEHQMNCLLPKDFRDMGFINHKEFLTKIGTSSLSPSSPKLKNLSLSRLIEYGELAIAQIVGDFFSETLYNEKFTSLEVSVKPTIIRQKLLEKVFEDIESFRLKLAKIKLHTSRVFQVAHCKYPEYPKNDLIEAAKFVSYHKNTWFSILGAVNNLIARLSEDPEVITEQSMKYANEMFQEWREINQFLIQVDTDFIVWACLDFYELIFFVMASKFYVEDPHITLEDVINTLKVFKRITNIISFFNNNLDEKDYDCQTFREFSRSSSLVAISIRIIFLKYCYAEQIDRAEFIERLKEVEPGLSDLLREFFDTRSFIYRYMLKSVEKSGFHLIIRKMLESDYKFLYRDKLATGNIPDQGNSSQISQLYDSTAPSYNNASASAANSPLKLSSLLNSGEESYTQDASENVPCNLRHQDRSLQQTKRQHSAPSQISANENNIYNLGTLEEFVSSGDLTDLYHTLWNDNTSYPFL
Procedure, shortened: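 For each ungapped eight-base word taken together with its reverse complement, the Universal PBM Analysis Suite assigned an E-score. Binding data came from GST-tagged yeast transcription factors, applied at about 100-200 nM, on universal all-10-mer Agilent arrays made double-stranded by primer extension. Fluorescent anti-GST marked bound protein, and scans were normalised with masliner.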

| Sequence | PBM E-score |
| --- | --- |
| CCCTGACA | -0.222 |
| ATACGGAA | 0.439 |
| CCGTGGAA | 0.437 |
| AGGCATTG | -0.0729 |
| CCGGAAGG | 0.421 |
| ACCGTTAG | -0.208 |
| CTATCCTA | -0.0548 |
| GTAAAAAC | -0.132 |
| CCCTCCGG | 0.265 |
| ACGGATAA | 0.375 |
| ATCACGGG | 0.0804 |
| CGCGGGGA | 0.393 |
| CGCGCTAA | 0.205 |
| CCCGGAAA | 0.449 |
| AGGAACGC | -0.00648 |
| ACTGGCGG | 0.153 |
| CAGGGATA | -0.193 |
| AACTTCCA | 0.0852 |
| ACGGATAC | 0.368 |
| GGGGTCAA | -0.0321 |
| TCACTGAA | 0.0661 |
| CTTCCGGC | 0.398 |
| AACCCGGG | 0.424 |
| GCGCCGTA | 0.251 |
| GTCCCGCA | 0.229 |

| Sequence | PBM E-score |
| --- | --- |
| TATTTACA | -0.097 |
| ACGAGATC | 0.00781 |
| TAACTGTA | -0.323 |
| CGATTCCA | 0.112 |
| ACGCTATG | -0.187 |
| TCAGAAGA | -0.178 |
| CCGGTTCC | 0.426 |
| AGAGGGGC | -0.138 |
| CGTGAGGA | -0.063 |
| TACGGGCA | 0.00013 |
| AGAGCGGA | 0.229 |
| CGTGATTA | 0.0343 |
| CTCTTTCA | -0.137 |
| CGTTTGCA | 0.0843 |
| ACTCTATG | 0.0265 |
| GGCACCCC | -0.0993 |
| CAATTCCA | 0.0797 |
| CCTCCGGC | 0.32 |
| ACATATCT | 0.0252 |
| ACTTGGTG | -0.141 |
| GCCATTAC | 0.137 |
| CCGAGCAC | 0.122 |
| TCCTACAA | 0.00772 |
| ATGGAAAG | 0.0226 |
| AAACCAGG | -0.0534 |

| Sequence | PBM E-score |
| --- | --- |
| CGGATTCA | 0.179 |
| GCCGGACA | 0.315 |
| ACCCACAG | -0.278 |
| AGGAACTA | 0.0717 |
| CCCGCAGA | 0.235 |
| CCCAGAGA | -0.223 |
| TCCGGTAA | 0.307 |
| ATGTCCGA | 0.207 |
| CATGAACG | -0.0457 |
| ATGGATCA | -0.0186 |
| CCCACGGA | 0.424 |
| GATTCGGA | 0.29 |
| AGGAAGCC | -0.0295 |
| AGTTGCAC | -0.136 |
| AGCACCCT | -0.284 |
| GCGCGGTA | 0.28 |
| CTACGGAG | 0.246 |
| GATCTGCA | -0.0215 |
| AGCGGTAC | -0.0325 |
| ACGTGGAA | -0.0114 |
| CGTATTTA | 0.164 |
| CGCGCGCC | 0.241 |
| TCGCGGAA | 0.404 |
| CCGGATCC | 0.433 |
| CTCCGGGC | 0.236 |

| Sequence | PBM E-score |
| --- | --- |
| CGTCGGAA | 0.411 |
| CTTCACAC | -0.201 |
| CTGCTCCC | -0.0396 |
| ATCTAAAC | -0.113 |
| ATTAGGGG | -0.0731 |
| AGTGCCTC | -0.229 |
| CTTCGACC | 0.054 |
| CACGGACA | 0.355 |
| AACGCAGG | -0.0195 |
| AATGAGGA | -0.177 |
| AATTCCCG | 0.298 |
| GCCCGGCA | 0.225 |
| ACAACACG | 0.0551 |
| CGCCTTGC | -0.0202 |
| ATTTCCGC | 0.413 |
| ACGCCCGG | 0.311 |
| ATCTTCCC | 0.268 |
| ATCATTGA | -0.0198 |
| GAACCCCA | 0.211 |
| CGAACGGA | 0.407 |
| AAGGGCAC | -0.157 |
| CGGAAGAA | 0.378 |
| GAAACGGA | 0.395 |
| AAGGAACC | 0.217 |
| CCGGCCCG | 0.375 |

| Sequence | PBM E-score |
| --- | --- |
| CTCGGAAA | 0.372 |
| ATCCGAAT | 0.365 |
| ATACGAAA | 0.182 |
| GTGGTTCA | 0.0321 |
| AACGGAAA | 0.464 |
| CGCCCGAA | 0.117 |
| CCCGGAAC | 0.467 |
| GATACGGA | 0.357 |
| TCGGCCAA | 0.12 |
| CGGAGATA | 0.386 |
| CACTTACG | 0.121 |
| ACCGGGTA | 0.154 |
| GAAGGGCC | 0.00364 |
| CGCGCTCC | 0.308 |
| CGCGGCAA | 0.341 |
| CCGGAAGC | 0.444 |
| AATAGCGT | 0.0358 |
| ATCCGTTG | 0.376 |
| ATGGTTCA | 0.0467 |
| CAAACGGA | 0.37 |
| ATTTGACC | -0.0303 |
| ACTTCCGA | 0.355 |
| ACGGCCCG | 0.22 |
| CCGTGTCA | 0.24 |
| CCAATGCC | 0.0068 |

| Sequence | PBM E-score |
| --- | --- |
| ACGCGGAA | 0.407 |
| ATATCCCG | 0.357 |
| AGCCGCGG | 0.485 |
| ACGGGGCG | 0.183 |
| ACACCGGT | 0.14 |
| ATCTAGAG | -0.177 |
| GCACGGAC | 0.356 |
| TAAACGGA | 0.366 |
| CGAACTTA | 0.0051 |
| CCTCAACC | -0.118 |
| CTCGGGAA | 0.301 |
| CGGATACA | 0.364 |
| GTCGCGAA | 0.0709 |
| ACCAGTCG | -0.0214 |
| GTCTACCA | -0.252 |
| CAATCCCG | 0.392 |
| GGCGCCTA | -0.0415 |
| CCTCAAGC | -0.113 |
| TGCGCCAA | 0.053 |
| CGGGCGTC | 0.193 |
| ACCCGGGG | 0.357 |
| AGCAAGTA | -0.149 |
| CCGGAAAA | 0.44 |
| CGGTGTAG | -0.0315 |
| GCTCTGAA | -0.126 |

| Sequence | PBM E-score |
| --- | --- |
| ACACCGAC | 0.0164 |
| AGGCTTTC | -0.203 |
| CGGATAAA | 0.383 |
| ACCTTAGT | -0.174 |
| CTCCGGCC | 0.0522 |
| ACTCCGGA | 0.456 |
| GGATACCA | 0.212 |
| GAGCCGCA | 0.044 |
| CACGGGAA | 0.223 |
| AAAACTCT | -0.109 |
| ACCGCGCC | 0.128 |
| CGTTTTAG | -0.195 |
| ATCTGCTA | -0.241 |
| ACAGTGGT | -0.156 |
| CCTTCCTA | -0.401 |
| ATTGTCGG | 0.193 |
| ACGGATCG | 0.236 |
| GCTTTAGA | -0.238 |
| AAGATTCG | 0.108 |
| ACAACCGC | 0.202 |
| AGCGTGGG | -0.253 |
| ACACGGAG | 0.284 |
| TAAGCACA | 0.108 |
| AGCCTTTC | -0.167 |
| ACGGATAG | 0.216 |

| Sequence | PBM E-score |
| --- | --- |
| CCACCGGC | 0.204 |
| TCTCGTAA | -0.0824 |
| AGCCCGCG | 0.381 |
| CCGGGACC | 0.413 |
| AGAGGACA | -0.0484 |
| AGGCACGC | 0.049 |
| TGTCGTAA | -0.113 |
| TAATGATA | 0.132 |
| AGCCGGAC | 0.345 |
| CGCGCCCG | 0.23 |
| GCACCGGA | 0.377 |
| ACACCCGG | 0.291 |
| CGCTAAAA | 0.00276 |
| GGCTGTTA | 0.0369 |
| CACCCGGA | 0.412 |
| AAAAGAGT | -0.208 |
| GAAACGAA | 0.0452 |
| AAGGCATC | -0.216 |
| AACACCCC | 0.0302 |
| CTCTCGGA | 0.358 |
| CTTGACAC | -0.222 |
| CCGGGGGC | 0.235 |
| CCACGGAA | 0.484 |
| CCACCCCG | 0.165 |
| ATAATACA | 0.212 |

| Sequence | PBM E-score |
| --- | --- |
| ACACTTCC | 0.184 |
| CTTTCCCC | 0.117 |
| CTCCCCGC | 0.34 |
| ACGCTTCG | 0.00401 |
| CAGTCGGC | 0.0494 |
| AGGGGAAA | -0.0896 |
| GACCTAGA | -0.115 |
| CGGCGCGC | 0.245 |
| CCTCCGAA | 0.152 |
| GCGCCGAA | 0.241 |
| AGCGACGG | 0.258 |
| CTGGAAGA | -0.108 |
| ACCGCGTA | 0.174 |
| AAGACAAA | -0.103 |
| GCTCGGAC | 0.297 |
| ACCGGAGA | 0.353 |
| ATGCCGGG | 0.245 |
| CGACCGAG | 0.124 |
| AGTGTCGA | 0.0406 |
| CCGGTTCA | 0.104 |
| CCGGAGGC | 0.292 |
| TACGACTA | -0.179 |
| AGGGTCAA | -0.0253 |
| GGGCGGTA | 0.195 |
| CCGGACCA | 0.337 |

| Sequence | PBM E-score |
| --- | --- |
| GAGGAAGA | 0.0527 |
| CGGAACGC | 0.466 |
| ACTGGAGC | -0.056 |
| ACCTTCCT | -0.244 |
| CCCGCCCA | 0.231 |
| GTGGGAAC | -0.0738 |
| CGGAATGA | 0.435 |
| CAGCCACG | 0.145 |
| TGCCGGCA | 0.385 |
| CACCGGAA | 0.46 |
| TACCGGAA | 0.44 |
| GCACCGTA | 0.067 |
| AAGAGCAG | -0.0681 |
| CGACGGAA | 0.439 |
| GCATCCTA | 0.00911 |
| ACAATGCA | 0.0617 |
| CCCGCCCC | 0.357 |
